Measurements from article PMC10163288.
A selection follows. How many sequences the whole screen found active is unknown.

B1: il10ra_site1_sap_19_mot_HHH_b1_05214_000000232_0001_38_57_H_._HHH_b2_00758_0001_0000400024_0000001_0_0001 (protein)
chain: SSSSDIRELYELSREAVELRHEGNPEEAEKVVEEAEELARELNNRVLLAVIEWLREAIETSSSSS
B2: il10ra_site1_sap_16_mot_HHH_b1_06789_af2_000000041_0001_1_20_H_._HHH_b2_05269_af2_0001_0000200010_0000002_0_0001 (protein)
chain: SSSSDVEEELRELLKELEELVEEGDEEKFLRVAMEALHLAFQARDEEVLQLLWELAKELASSSSS
B3: il10ra_site1_normal_mot_HHH_b2_02693_af2_000000213_0001_19_35_H_._HHH_b2_04275_0001_0000300016_0000001_0_af2pred_0001 (protein)
chain: SSSSSSEESEELLEQLEEALRRGDEELIARLVLEIARLAEELNDKELVEELLRLLVEHQSSSSSS
B4: il10ra_site1_normal_mot_8756ee2cf497b5429c717dfc0c0bcfd6_0001_000000186_0001_1_13_H_._HHH_b2_00624_0001_0000300028_0000001_0_af2pred_0001 (protein)
chain: SSSSSEEAEELYRLLREAAELHWEGNPEEARELLEEAEELAKEAGNLNALAVIRFLLEVAGSSSS
B5: il10ra_site1_normal_mot_HHH_b2_00943_af2_000000149_0001_1_17_H_._d3c612d18aab0e0945b39b51a1e20ad4_0001_1_af2_0001_0000500040_0000001_0_af2pred_0001 (protein)
chain: SAEEVLQRQVERDPDDASALHLLLLVLAAKEGDPELVQLLRRANELSREGNPEEAREILQEAIER
B6: il10ra_site1_sap_27_mot_104c758fc23488854646035ccb2100c6_0001_000000282_0001_15_29_H_._5a9d7fc92c57439179869c3e1d567c11_0001_0001_0000100005_0000001_0_0001_af2p … (protein)
chain: SSSSSPLEKKLEATTKYLKFCLSHNDLEGIKSGLIALKQLGDESGNEEAKKVAAEVEEKLKSSSS
B7: il10ra_site1_normal_mot_HHH_b1_01779_000000096_0001_43_57_H_._HHH_b2_08219_0001_0000100005_0000001_0_af2pred_0001 (protein)
chain: SSSSNKEEAERSVRLLLELAKRLEDPERARAALRDARRTAEYVNDPELEELVEEVEREVLSSSSS
B8: il10ra_site1_sap_19_mot_HHH_b2_02053_af2_000000006_0001_3_19_H_._HHH_b1_07370_0001_0000100001_0000002_0_0001 (protein)
chain: SSSSSDEEVEELLKEAEELAEEGNPEEAAKVLLEAVRLAIQAGDEEALQKVWEVVKELAKSSSSS
B9: il10ra_site1_sap_23_mot_HHH_b2_03708_000000000_0001_1_18_H_._HHH_b1_08343_0001_0000300038_0000001_0_0001 (protein)
chain: SSSSDLEKEIFHLLIEAYHLLQRGDEEEARELLEEAKELAEELNDPALLRAVEVLLAKLDSSSSS
B10: il10ra_site1_sap_14_mot_HHH_b2_05343_000000235_0001_19_35_H_._HHH_b2_05666_0001_0000600037_0000001_0_0001 (protein)
chain: SSSSDQEFYKAVEEAIEKAIKLEKNGNPEEAERLLEEILEKAEELGNWAARWSIRHLLELLSSSS
B11: il10ra_site1_sap_19_mot_HHH_b2_05984_000000071_0001_38_52_H_._919c246ba0fc10ef4578bdc7f1052ff8_0001_0001_0000100004_0000001_0_0001 (protein)
chain: NELEEELEELVERGDEEKVAELAVKVAKEKGSFSPEQLEALRRFIEALFRDNKKVAEHLARLVID
B12: il10ra_site1_normal_mot_HHH_b2_07579_000000275_0001_1_19_H_._HHH_b1_01139_af2_0001_0000300023_0000001_0_af2pred_0001 (protein)
chain: SSSSSEEKRKVLELLRKALEIEDKEEAEKVVEEAVRLAEELNDPLAAKLAEMLLEQLEKGSSSSS
B13: il10ra_site1_sap_25_mot_HHH_b2_07388_000000275_0001_18_35_H_._7abaf38a3307e851c9e6880adce6b300_0001_1_0001_0000100003_0000001_0_0001_af2pred_0001 (protein)
chain: SSSSDEEEEEVEKLLEELEKLLERGDREEVFRLFREAARIIAELRDEEAFRRLQELLKRLFSSSS
B14: il10ra_site1_normal_mot_HHH_b2_00345_af2_000000013_0001_42_56_H_._HHH_b2_01857_0001_0000400035_0000002_0 (protein)
chain: SSSSSDEEEEEVEELLEEAKHIEDHEKRIEILLEATHLALRAQDPELVQLVWEVFHRLIRSSSSS
B15: il10ra_site1_normal_mot_HHH_b1_02062_000000185_0001_1_20_H_._HHH_b1_08089_0001_0000100003_0000001_0_af2pred_0001 (protein)
chain: SSSSDVEERVEELFEEVEELLRQGDVEEAFKVSREMIELASENQDDEAAELAREASRLFARSSSS
B16: il10ra_site1_normal_mot_HHH_b1_00999_000000080_0001_41_55_H_._HHH_b2_01363_af2_0001_0000100001_0000002_0 (protein)
chain: SSSSSSEEVEEEVERLLEEAKEIEDPEEAMRVLLEALQIALRNNNKELLQLVWRIIKELGSSSSS
B17: il10ra_site1_normal_mot_HHH_b2_03220_af2_000000223_0001_23_40_H_._HHH_b1_01843_af2_0001_0000200015_0000002_0 (protein)
chain: SSSSSSSEAEEVWRLLREALHIDDEEEVQELLEEAKRLAEELNSEVLRIVIEFLERDLSSSSSSS
B18: il10ra_site1_sap_13_mot_HHH_b2_04993_000000082_0001_43_55_H_._0a28df53656836c8faf163f96bad2529_0001_1_af2_0001_0000100004_0000002_0_0001_af2pred_0001 (protein)
chain: SSSSDEEEERLEELLEEVEELLRQGDPEEAARLLFEVAKLAAELNDDEILKLVQELVHLLFSSSS
B19: il10ra_site1_normal_mot_HHH_b2_00475_000000107_0001_44_57_H_._HHH_b1_04904_0002_0000200015_0000002_0 (protein)
chain: SSSSDIIEVLYRLQHAVAKGDEEEIEELLEELEELLKKASEEERKYIEILLHFARAQLELLSSSS
B20: il10ra_site1_normal_mot_HHH_b2_02337_000000026_0001_38_52_H_._HHH_b1_01890_af2_0001_0000100004_0000001_1 (protein)
chain: SSSSDEEEKAEELIREAEELAENGNPEEAARVAQEALRLILELGDEEALQLLWEAVRRLARSSSS
B21: il10ra_site1_sap_21_mot_HHH_b1_06914_000000280_0001_1_18_H_._HHH_b2_08153_0001_0000400035_0000001_0_0001 (protein)
chain: SSSSSREELREEVEEVIEELEEKNDTKLLHRLMELYKRAAELGDEELVREIFEVLLRIVQKSSSS
B22: il10ra_site1_normal_mot_HHH_b1_01821_000000158_0001_23_39_H_._HHH_b1_01350_af2_0001_0000300008_0000001_0 (protein)
chain: SSSSSSDEEREEAEELLEEAKHVEDPERFIELILEAVRLALRSGDEELLQEIWELFKRKSSSSSS

molecular target: il10ra, Q13651; experiment: yeast display titration
Sequence (Q13651 whole entry): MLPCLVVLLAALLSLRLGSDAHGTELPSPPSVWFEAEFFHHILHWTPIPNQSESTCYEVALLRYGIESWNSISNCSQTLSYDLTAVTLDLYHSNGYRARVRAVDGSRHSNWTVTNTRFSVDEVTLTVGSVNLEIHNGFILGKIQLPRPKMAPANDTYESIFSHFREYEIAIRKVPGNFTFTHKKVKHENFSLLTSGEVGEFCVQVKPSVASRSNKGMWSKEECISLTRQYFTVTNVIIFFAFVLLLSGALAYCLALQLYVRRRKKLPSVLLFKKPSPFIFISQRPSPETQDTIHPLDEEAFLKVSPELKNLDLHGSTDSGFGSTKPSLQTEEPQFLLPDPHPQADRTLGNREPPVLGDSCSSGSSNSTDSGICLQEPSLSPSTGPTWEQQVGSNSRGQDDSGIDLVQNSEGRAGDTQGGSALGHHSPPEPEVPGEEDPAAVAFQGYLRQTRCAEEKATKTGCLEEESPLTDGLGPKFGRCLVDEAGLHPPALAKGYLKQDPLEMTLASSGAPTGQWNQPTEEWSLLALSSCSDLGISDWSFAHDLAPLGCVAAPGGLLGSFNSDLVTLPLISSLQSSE

Apparent Kd, inactive:
B1 no binding seen
B2 no binding seen
B3 no binding seen
B4 no binding seen
B5 no binding seen
B6 no binding seen
B7 no binding seen
B8 no binding seen
B9 no binding seen
B10 no binding seen
B11 no binding seen
B12 no binding seen
B13 no binding seen
B14 no binding seen
B15 no binding seen
B16 no binding seen
B17 no binding seen
B18 no binding seen
B19 no binding seen
B20 no binding seen
B21 no binding seen
B22 no binding seen
